The values below come from PubChem BioAssay (NCI).

The panel holds about 79,000 compounds, 15% with a hit somewhere; the sample as a whole holds those more often. A number with no mark means an inactive call. Active and inactive are the calls of the source. No stated cut-off is given here; in the data, active means growth inhibition above about 70%; inactive means the rest.

Test [1] in a line: NCI Yeast Anticancer Drug Screen. Data for the rad50 strain (AID 155).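 Further: 0% = growth of vehicle-only cultures of the same strain.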 Conditions: S. cerevisiae rad50 strain growth inhibition, active compounds read high. The essentials: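 Relative growth inhibition (compound vs vehicle) was measured in yeast with a defined repair-gene alteration.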
Test [2] can be described thus: NCI Yeast Anticancer Drug Screen. Data for the mec2-1 strain (AID 157). Conditions: S. cerevisiae mec2-1 strain, active compounds read high. In short, it runs like this: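 Cells of the genetically defined mec2-1 yeast strain are incubated with test compound. Inhibition of growth is calculated against vehicle-treated controls.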
Test [3] can be described thus: NCI Yeast Anticancer Drug Screen. Data for the sgs1 mgt1 strain (AID 161).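 Further: 0% = growth of cultures given vehicle only.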 Conditions: S. cerevisiae sgs1 mgt1 strain, active compounds read high. The essentials: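 Read-out: growth inhibition vs vehicle controls. Cells: mutant yeast strain deficient in DNA damage repair.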
A short description of test [4]: NCI Yeast Anticancer Drug Screen. Data for the cln2 rad14 strain (AID 165).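 Further: 0% = growth equal to vehicle treated cultures.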 Conditions: S. cerevisiae cln2 rad14 strain, active compounds read high. In short, it runs like this: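 The screen exposed genetically defined yeast (cln2 rad14) to test compounds and scored growth inhibition relative to vehicle-treated controls.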
Test [5] can be described thus: NCI Yeast Anticancer Drug Screen. Data for the bub3 strain (AID 167). Conditions: S. cerevisiae bub3 mutant strain, active compounds read high. In short, it runs like this: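 Screening used yeast with an engineered genetic alteration affecting cell cycle control. Compound-exposed cultures were compared with vehicle cultures, and reduced growth was taken as inhibition.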

The nature of test [6]: NCI Yeast Anticancer Drug Screen. Data for the mlh1 rad18 strain (AID 175). Conditions: S. cerevisiae mlh1 rad18 strain growth inhibition, active compounds read high. In short, it runs like this:
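Compound-treated yeast growth, normalised to vehicle controls. Strain bears defined DNA repair mutations.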

[7] abbreviates: at 5.0 µM (retest, dose inferred, filed as 0.5).
Where [8] appears, read: at 50.0 µM (retest, dose inferred, filed as 5.0).

As for `Cc1ccc2c(c1)[n+]([O-])c(N)c(C#N)[n+]2[O-]`, the growth inhibition in test [1] (setting [7]) was 0%; in test [1] (setting [8]) it was 97% (active); in test [1] (at 50.0 µM), 68.5%; in test [2] (setting [7]) it was -22%; in test [2] (setting [8]), 98% (active); in test [2] (at 50.0 µM), 25.8%. The growth inhibition was -16% in test [3] (setting [7]); 97% (active) in test [3] (setting [8]); 36.3% in test [3] (at 50.0 µM); -26% in test [4] (setting [7]); 98% (active) in test [4] (setting [8]); 15.8% in test [4] (at 50.0 µM). The growth inhibition was -31% in test [5] (setting [7]); 97% (active) in test [5] (setting [8]); 29.4% in test [5] (at 50.0 µM); -48% in test [6] (setting [7]); 96% (active) in test [6] (setting [8]); 62.4% in test [6] (at 50.0 µM).
For `c1ccc2c(c1)C[n+]1ccc3ccccc3c1-c1c3ccccc3cc[n+]1C2`, the growth inhibition was 8% in test [1] (setting [7]); 28% in test [1] (setting [8]); 64.2% in test [1] (at 50.0 µM); 6% in test [2] (setting [7]); 20% in test [2] (setting [8]); 13.4% in test [2] (at 50.0 µM). Further, the growth inhibition in test [3] (setting [7]) was 11%; in test [3] (setting [8]), 40%; in test [3] (at 50.0 µM) it was 69.8%; in test [4] (setting [7]), 1%; in test [4] (setting [8]), 18%; in test [4] (at 50.0 µM) it was 53%. The growth inhibition in test [5] (setting [7]) was -2%; in test [5] (setting [8]) it was 4%; in test [5] (at 50.0 µM), 7.85%; in test [6] (setting [7]), 7%; in test [6] (setting [8]), 21%; in test [6] (at 50.0 µM) it was 65.8%.
As to `ClCc1nnc2n1-c1ccc(Cl)cc1SC2`, the growth inhibition in test [1] (setting [7]) is 3%; in test [1] (setting [8]), 68%; in test [1] (at 50.0 µM), 12.4%; in test [2] (setting [7]) it was 0%; in test [2] (setting [8]), 64%; in test [2] (at 50.0 µM), 25.9%. In addition, the growth inhibition in test [3] (setting [7]) is -21%; in test [3] (setting [8]), 66%; in test [3] (at 50.0 µM) it was 35.3%; in test [4] (setting [7]), 13%; in test [4] (setting [8]), 88% (active); in test [4] (at 50.0 µM), 6.15%. Moreover, the growth inhibition in test [5] (setting [7]) is 3%; in test [5] (setting [8]), 92% (active); in test [5] (at 50.0 µM) it was 20.9%; in test [6] (setting [7]), -20%; in test [6] (setting [8]), 87% (active); in test [6] (at 50.0 µM), 24.1%.
As for `CC(=O)c1cc(-c2ccccc2)nc2ccccc12`, the growth inhibition is -5% in test [1] (setting [7]); 38% in test [1] (setting [8]); 89.2% (active) in test [1] (at 50.0 µM); -29% in test [2] (setting [7]); 84% (active) in test [2] (setting [8]); 94.1% (active) in test [2] (at 50.0 µM). The growth inhibition was 12% in test [3] (setting [7]); 80% (active) in test [3] (setting [8]); 98.2% (active) in test [3] (at 50.0 µM); -25% in test [4] (setting [7]); 35% in test [4] (setting [8]); 74.5% (active) in test [4] (at 50.0 µM). The growth inhibition was -28% in test [5] (setting [7]); 87% (active) in test [5] (setting [8]); 87% (active) in test [5] (at 50.0 µM); 4% in test [6] (setting [7]); 88% (active) in test [6] (setting [8]); 97.1% (active) in test [6] (at 50.0 µM).
Take `Cc1[nH]c2ccccc2c1/C=C1\C(=O)C2CCC1C2` (configuration not stated): the growth inhibition is -7% in test [1] (setting [7]); 75% (active) in test [1] (setting [8]); 95.4% (active) in test [1] (at 50.0 µM); -4% in test [2] (setting [7]); 73% (active) in test [2] (setting [8]); 34.6% in test [2] (at 50.0 µM). Also, the growth inhibition in test [3] (setting [7]) is -6%; in test [3] (setting [8]), 92% (active); in test [3] (at 50.0 µM), 71.3% (active); in test [4] (setting [7]) it was -4%; in test [4] (setting [8]), 38%; in test [4] (at 50.0 µM), 45.4%. Besides, the growth inhibition in test [5] (setting [7]) was -16%; in test [5] (setting [8]), 80% (active); in test [5] (at 50.0 µM), 39%; in test [6] (setting [7]) it was -14%; in test [6] (setting [8]), 80% (active); in test [6] (at 50.0 µM), 86.9% (active).
Regarding `CC(CO)[C@H]1OC(=O)C=C2[C@@]13O[C@@H]3[C@H]1OC(=O)[C@@]3(C)[C@H]4O[C@H]4C[C@@]2(C)[C@@H]13` (some centres not stated), the growth inhibition in test [1] (setting [7]) is 51%; in test [1] (setting [8]) it was 98% (active); in test [1] (at 50.0 µM) it was 89.8% (active); in test [2] (setting [7]), 47%; in test [2] (setting [8]), 99% (active); in test [2] (at 50.0 µM) it was 91% (active). The growth inhibition is 58% in test [3] (setting [7]); 97% (active) in test [3] (setting [8]); 88.2% (active) in test [3] (at 50.0 µM); 59% in test [4] (setting [7]); 98% (active) in test [4] (setting [8]); 89.5% (active) in test [4] (at 50.0 µM). For the same compound, the growth inhibition is 66% in test [5] (setting [7]); 98% (active) in test [5] (setting [8]); 88.8% (active) in test [5] (at 50.0 µM); 61% in test [6] (setting [7]); 97% (active) in test [6] (setting [8]); 89.8% (active) in test [6] (at 50.0 µM).
On to `O=C(O)/C(=C\c1ccc(F)cc1)c1ccccc1`, for which the growth inhibition in test [1] (setting [7]) was -3%; in test [1] (setting [8]), -12%; in test [1] (at 50.0 µM), 48%; in test [2] (setting [7]), -18%; in test [2] (setting [8]), -9%; in test [2] (at 50.0 µM), 64.9%. Further, the growth inhibition in test [3] (setting [7]) is -4%; in test [3] (setting [8]) it was -16%; in test [3] (at 50.0 µM), 11.9%; in test [4] (setting [7]), 29%; in test [4] (setting [8]) it was 11%; in test [4] (at 50.0 µM), 38.8%. Moreover, the growth inhibition in test [5] (setting [7]) was 3%; in test [5] (setting [8]), 28%; in test [5] (at 50.0 µM), 70.8% (active); in test [6] (setting [7]), -12%; in test [6] (setting [8]), 9%; in test [6] (at 50.0 µM) it was 50.2%.
Consider `CC(=O)OC1C(C)OC(OC(=O)C2CCC3C(C2)OC2(CC(OC(=O)/C=C/c4ccccc4)C(C)CO2)C32CO2)C(OC2OC(C)C(O)C(OC(C)=O)C2O)C1O` (configuration not stated), for which the growth inhibition was 34% in test [1] (setting [7]); 97% (active) in test [1] (setting [8]); 87.9% (active) in test [1] (at 50.0 µM); 36% in test [2] (setting [7]); 99% (active) in test [2] (setting [8]); 92% (active) in test [2] (at 50.0 µM). Further, the growth inhibition in test [3] (setting [7]) was 30%; in test [3] (setting [8]), 99% (active); in test [3] (at 50.0 µM), 91.5% (active); in test [4] (setting [7]), 45%; in test [4] (setting [8]) it was 96% (active); in test [4] (at 50.0 µM), 88.1% (active). Also, the growth inhibition in test [5] (setting [7]) was 31%; in test [5] (setting [8]), 99% (active); in test [5] (at 50.0 µM), 90.2% (active); in test [6] (setting [7]), 31%; in test [6] (setting [8]), 97% (active); in test [6] (at 50.0 µM), 85.2% (active).
Regarding `CC(=O)Oc1cc2c(cc1OC(C)=O)OCC(c1ccc(C)cc1)C2` (configuration not stated), the growth inhibition in test [1] (setting [7]) is 8%; in test [1] (setting [8]), 65%; in test [1] (at 50.0 µM), 53.1%; in test [2] (setting [7]), 8%; in test [2] (setting [8]) it was 49%; in test [2] (at 50.0 µM), 57.9%. The growth inhibition in test [3] (setting [7]) was 4%; in test [3] (setting [8]), 61%; in test [3] (at 50.0 µM), 32.1%; in test [4] (setting [7]) it was 2%; in test [4] (setting [8]), 72% (active); in test [4] (at 50.0 µM) it was 64%. Further, the growth inhibition in test [5] (setting [7]) is 8%; in test [5] (setting [8]) it was 87% (active); in test [5] (at 50.0 µM) it was 73.7% (active); in test [6] (setting [7]) it was 0%; in test [6] (setting [8]), 64%; in test [6] (at 50.0 µM) it was 75.8% (active).
